An excerpt weighted towards active compounds, which were near 1.1% of everything screened.
CXXC DNA block: qHTS Fluorescence Polarization Assay for Inhibitors of MLL CXXC domain - DNA interaction; Histone-lysine N-methyltransferase 2A (Homo sapiens), Q03164; MLL-CXXC / FITC-HOXA9 DNA fluorescence polarization; Potency, µM (doses to about 115 µM), for the others: top-dose activity change, negative = inhibition, most hits filed as inhibitors; 0.037% of 290,000 active; active = well fitted inhibition curve with a large enough effect in the polarisation, with a control signal flat, not every such curve was filed as active; inconclusive = small, poorly fitted or top-dose-only effect, or effect the other way, or a change in a side signal; inactive = no such curve, though single readings can be large or run the other way; the % refers to the polarisation; note: potency is the fitted concentration of half-maximal effect
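Steps: dispense CXXC domain solution (7 uM) → pin compounds or unlabeled HOX-A9 DNA control → 5 min ambient → add FLSN-HOX-A9 solution (50 nM) → spin → 30 min ambient → fluorescence polarization. Tris pH 7.5/NaCl/DTT/BSA buffer.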
KCNH2 3.1 block: qHTS for Inhibitors of KCHN2 3.1: Mutant qHTS; Potassium voltage-gated channel subfamily H member 2, brain isoform KCNH2 3.1 (human); U2OS KCNH2 3.1, thallium flux FluxOr; stronger effect = lower value; activity change, % (tested at about 1.8 µM); 0.95% of 340,000 active; AID 720553, 2013;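 active = maximum activity change below -70%; inconclusive = maximum activity change from -70% to -50%; inactive = maximum activity change above -50%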;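 note: thallium influx rate constant from kinetic fluorescence after stimulation buffer; % is set by controls: 0 for no effect and ±100 for the full control effect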
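Normalized rate constant (relative to positive and negative DMSO controls) derived from a 2 min kinetic fluorescence read after stimulation; U2OS cells expressing the 3.1 isoform via virus at 1.77 x 10^8 /mL.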
Menin-MLL FL inh: qHTS Assay for Inhibitors Targeting the Menin-MLL Interaction in MLL Related Leukemias: Competition With Fluorescein Labeled MLL-derived Peptide. FP activity change, % at 61.4 µM. 290,000 tested, under 10 active. Fluorescence polarization, fluorescein-MLL peptide displacement from menin; active = well fitted curve in the direction sought with a large enough effect in the polarisation, not every such curve was filed as active; inconclusive = small, poorly fitted or top-dose-only effect, or effect the other way, or a change in a side signal; inactive = no such curve, though single readings can be large or run the other way; the % refers to the polarisation; note: % of control where 0% means no effect
KCNH2 WT inh: qHTS for Inhibitors of KCHN2 3.1: Wildtype qHTS. U2OS, BacMam KCNH2, thallium flux FluxOr; stronger effect = lower value. AID 720551, 2013. activity change, % at 1.84 µM. Voltage-gated inwardly rectifying potassium channel KCNH2 (Homo sapiens), Q12809. 0.37% of 340,000 active;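 active = maximum activity change below -70%; inconclusive = maximum activity change between -70% and -50%; inactive = maximum activity change above -50%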; note: % is set by controls: 0 for no effect and ±100 for the full control effect
Target sequence (Q12809 whole entry, looked up): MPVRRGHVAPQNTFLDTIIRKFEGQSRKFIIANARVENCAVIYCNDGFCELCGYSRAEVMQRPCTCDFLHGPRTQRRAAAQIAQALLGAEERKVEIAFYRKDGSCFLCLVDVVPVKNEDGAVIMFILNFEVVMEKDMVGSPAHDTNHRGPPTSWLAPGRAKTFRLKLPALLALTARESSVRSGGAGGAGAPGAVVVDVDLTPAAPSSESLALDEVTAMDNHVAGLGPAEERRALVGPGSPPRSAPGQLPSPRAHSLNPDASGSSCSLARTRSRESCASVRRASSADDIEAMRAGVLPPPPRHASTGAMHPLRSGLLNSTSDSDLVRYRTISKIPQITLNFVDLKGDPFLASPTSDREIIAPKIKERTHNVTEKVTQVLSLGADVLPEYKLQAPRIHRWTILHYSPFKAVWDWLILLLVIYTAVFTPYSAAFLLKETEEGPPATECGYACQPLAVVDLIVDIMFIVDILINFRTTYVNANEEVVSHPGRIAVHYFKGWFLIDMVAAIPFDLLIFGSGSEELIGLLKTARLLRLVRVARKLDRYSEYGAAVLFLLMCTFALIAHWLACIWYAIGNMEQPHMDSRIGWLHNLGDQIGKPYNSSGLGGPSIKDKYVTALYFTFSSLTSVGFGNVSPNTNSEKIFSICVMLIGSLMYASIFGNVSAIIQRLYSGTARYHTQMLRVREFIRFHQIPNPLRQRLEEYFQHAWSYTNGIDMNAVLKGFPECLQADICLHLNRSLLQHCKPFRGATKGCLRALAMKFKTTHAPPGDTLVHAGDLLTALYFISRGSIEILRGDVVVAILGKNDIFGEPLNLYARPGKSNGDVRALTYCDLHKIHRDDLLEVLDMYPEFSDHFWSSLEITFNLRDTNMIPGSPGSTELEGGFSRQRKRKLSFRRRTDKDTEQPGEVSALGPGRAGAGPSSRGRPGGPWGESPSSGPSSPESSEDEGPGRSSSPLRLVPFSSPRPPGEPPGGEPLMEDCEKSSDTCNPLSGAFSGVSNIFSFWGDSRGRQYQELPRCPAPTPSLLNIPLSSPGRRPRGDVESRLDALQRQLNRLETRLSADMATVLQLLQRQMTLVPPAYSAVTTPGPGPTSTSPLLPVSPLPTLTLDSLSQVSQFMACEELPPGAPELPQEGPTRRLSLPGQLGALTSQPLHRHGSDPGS
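U2OS cells transduced with wild-type KCNH2 virus are loaded with FluxOr dye for 45 min, and thallium flux is measured in kinetic reads before and after stimulation buffer. Rate constants are normalized to DMSO controls.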
Menin MLL FP TR: qHTS Assay for Inhibitors Targeting the Menin-MLL Interaction in MLL Related Leukemias: Competition With Texas Red Labeled MLL-derived Mutant Peptide; O00255; 0.23% of 270,000 active; Menin + Texas Red MLL mutant peptide, fluorescence polarization; AID 1768, 2009; Potency, µM (series often up to 61.6 µM), inactives show top-dose FP activity change, negative = inhibition, actives largely listed as inhibitors; active = well fitted inhibition curve with a large enough effect in the polarisation, with a control signal flat, not every such curve was filed as active; inconclusive = small, poorly fitted or top-dose-only effect, or effect the other way, or a change in a side signal; inactive = no such curve, though single readings can be large or run the other way; the % refers to the polarisation; note: potency is the fitted concentration of half-maximal effect; % of control where 0% means no effect
* hit, by the source's call; ? = inconclusive; / = no result shown; + = active, no number; [ ] = dose if it differs, or a comment.

SMILES	CXXC DNA block	KCNH2 3.1 block	Menin-MLL FL inh	KCNH2 WT inh	Menin MLL FP TR
CC(=O)Nc1ccc(S(=O)(=O)NCC(=O)N2CCN(S(=O)(=O)c3cccs3)CC2)cc1	/	-101*	/	2	/
O=C(N/N=C/c1sc(N2CCOCC2)nc1-c1ccccc1)c1ccccc1F	2%	-4	4	0	/
OC(COc1ccc(F)cc1)CN1CCN(CC(O)COc2ccc(F)cc2)CC1 (stereo not drawn)	10%	-74*	0	-29	-17%
Cc1nn(C)c(C)c1CNC(=O)c1cc2n(n1)C(C(F)(F)F)CC(c1cccs1)N2 (stereo not drawn)	11%	-2	2	2	7%
CCOC(=O)C1(Cc2cccc(OC)c2)CCN(Cc2ccc(OC)c(O)c2)CC1	0%	-77*	-4	28	-22%
O=c1[nH]c(=O)n([C@@H]2C[C@H](O)[C@H](CO)O2)cc1C(F)(F)F	/	/	1[24.8 µM]	/	1%[24.8 µM]
Cc1ccc(S(=O)(=O)N2CCN(c3ccnc4cc(Cl)ccc34)CC2)cc1C	4%	18	-6	1	-10%
S=C(Nc1ccccc1)Nc1nc2ccccc2n1CCOc1ccc(Br)cc1	22%	-5	7	27	-22%
CC1(C)Cc2c(c(-c3ccccc3)[nH]c(=O)c2C#N)CS1	-2%	6	2	-2	-28%
CCN(CC)c1ccc(/C=N/NC(=O)c2nnn(-c3nonc3N)c2CN(C)C2CCCCC2)cc1	/	-88*	/	-17	/
O=C(Nc1ccccc1N1CCN(C(=O)c2ccc(Cl)cc2)CC1)c1cccc(F)c1	10%	-18	/	?	/
CC1CCCCN1CCCNC(=O)C1CCN(c2nnc(-n3cccc3)s2)CC1 (stereo not drawn)	-5%	-201*	-2	23	0%
CCOC(=O)C1(CCOc2ccccc2)CCN(Cc2ccc(O)c(OCC)c2)CC1	-2%	-102*	1	-118*	?
O=C(c1cc2ccccc2oc1=O)N(Cc1cccs1)C1CCS(=O)(=O)C1 (stereo not drawn)	-2%	-163*	-1	-174*	1%
Oc1ccc(C[C@H]2CNC(=S)N2CC2CCCN2C[C@H](Cc2ccc(O)cc2)N2C[C@H](Cc3ccc(O)cc3)N(CC3CCCCCC3)C2=S)cc1 (stereo partly drawn)	/	-13	/	-15	/
OCC1(CCOc2ccccc2)CCN(Cc2cn[nH]c2-c2ccc(F)cc2)CC1	-12%	-104*	-2	?	10%
CO/N=C/c1ccc(N2CCN(C(=O)c3ccc(Cl)cc3Cl)CC2)c([N+](=O)[O-])c1	13%	-109*	7	-12	3%
COc1ccccc1/C=C(/C(=O)OCC(=O)Nc1cc(C)ccc1C)c1ccccc1	12%	-3	3	+	11%
CCOC(=O)C=Nc1c(N)n(C)c(=O)n(C)c1=O	-10%	-92*	?	-5	-13%
CCCC/C=C/C(NC(=O)c1ccc(C(F)(F)F)cc1)c1ccccc1 (stereo not drawn)	/	/	5	/	11%
COc1ccc(C2CC(O)(c3ccccc3)Oc3c(C)ccc(C(C)C)c32)cc1 (stereo not drawn)	/	/	-2	/	6%
O=C(CCc1nnc(CCCc2ccccc2)o1)NCC(F)(F)F	1%	-182*	2	-240*	10%
CC(C)(C)OC(=O)[C@H](Cc1ccccc1)NC(=O)c1nc[nH]c1C(=O)N[C@@H](Cc1ccccc1)C(=O)OC(C)(C)C	3%	-70*	4	-5	/
CCCCN1C(=O)c2ccc(C(=O)Nc3ccc(C)c(S(=O)(=O)N(C)C)c3)cc2C1=O	16%	-74*	-1	6	19%
CCc1ccc(Nc2ccc3nonc3c2[N+](=O)[O-])cc1	/	-159*	/	-134*	/
SMILES	CXXC DNA block	KCNH2 3.1 block	Menin-MLL FL inh	KCNH2 WT inh	Menin MLL FP TR
CC(C)(O)C#Cc1ccc(C(=O)NC2CCCCC2)s1	11%	-81*	0	1	-13%
COc1ccc(C2c3[nH]c4ccccc4c3C[C@H]3C(=O)N(C4CCN(Cc5ccccc5)CC4)CC(=O)N23)cc1OC (stereo partly drawn)	8%	?	0	-18	-16%
COc1ccc(/C=C/C(=O)NCCCN2CCCCCC2)cc1	7%	-4	-2	13	-26%
COc1ccc(N2CCN(CCNC(=O)Nc3ccc(Cl)cc3)CC2)cc1	0%	-70*	1	12	20%
Cc1cc(NC(=O)c2ccc(-c3ccccc3[N+](=O)[O-])o2)no1	/	-4	/	2	/
CO[C@@H]1COC(=O)[C@H](C)NC(=O)C/C=C\[C@@H](C)[C@H](OC)COC(=O)[C@H](C)NC(=O)C/C=C\[C@H]1C	/	/	-2[11.7 µM]	/	5%[11.7 µM]
O=C(/C=C/c1ccc(OC(F)F)cc1)Nc1cccc(S(=O)(=O)N2CCOCC2)c1	7%	-72*	/	-39	/
CCOC(=O)N1CCN(Cc2nc(N)nc(Nc3ccc(Oc4ccccc4)cc3)n2)CC1	8%	-89*	0	-32	7%
COc1cc(/C=N/NC(=O)CN2CCCCC2)ccc1OCc1ccccc1	3%	10	-2	-4	-3%
COC(=O)[C@H](C)NC(=O)C/C=C\[C@@H](C)[C@@H](CO)OC	/	/	5[11.7 µM]	/	-1%[11.7 µM]
COc1ccc(N2CCN(c3ccnc4cc(Cl)ccc34)CC2)cc1	-8%	-81*	2	7	-12%
CC(=O)Nc1ccc(-c2cc(-c3ccccc3)nc(-c3ccccc3)n2)cc1	4%	11	7	-6	?
COc1ccc([C@H]2CC(=O)C=C(c3cccc(C(F)(F)F)c3)C2)cc1	/	-75*	/	20	/
COC(=O)C1CCc2c(ccc3c2CCCC3)C1=O (stereo not drawn)	/	11	/	-6	/
N/C(=N\N=C/c1ccc(F)cc1)N/N=C\c1ccc(F)cc1	?	-73*	-1	7	0%
CCCCCCN1CCN(C2CN(Cc3ccc([N+](=O)[O-])cc3)S(=O)(=O)C2)CC1 (stereo not drawn)	/	-112*	/	-96*	/
O=[N+]([O-])c1ccc(/C=C/C2=NN(c3ccccc3)C(c3ccco3)C2)cc1 (stereo not drawn)	?	-100*	?	?	?
COc1ccc(Cl)cc1NC(=O)C(C)N1CCN(C/C=C/c2ccccc2)CC1 (stereo not drawn)	1%	-93*	-1	-75*	-12%
COc1ccc(-c2[nH]ncc2CNCc2cc(C)n(C)n2)c(F)c1	-2%	1	2	0	-2%
Cn1cc(CN2CCC(n3nccc3NC(=O)c3ccccc3Cl)CC2)c2ccccc21	0%	-15	-7	-79*	?
COc1ccc(C)cc1N(CC(=O)NC1CCCC1)C(=O)Cn1nnc(-c2ccc(C)o2)n1	-7%	-101*	1	1	-18%
C[C@@H]1CN([C@H](C)CO)C(=O)CCCn2cc(nn2)CO[C@H]1CN(C)C(=O)Nc1cccc(Oc2ccccn2)c1	/	1	/	5	/
CCCCNc1c(-c2ccc(-c3ccc(C(C)=O)cc3)c(OC)c2)nc2cc(C)ccn12	/	-71*	/	-15	/

High-throughput results as filed in PubChem.
